# Source: PubChem BioAssay AID1159580 (chemical genetic matrix, 2015)
# Screen size: about 5,500 compounds; about 2,000 (36%) were called active. Inconclusive results (about 18%) are left out. Some of the results follow. Values without a mark were called inactive. Rule as the data show it: active = normalized growth mostly below about 0.91 (no sharp cut-off); inconclusive = no clear call, values can overlap the other calls; inactive = mostly above about 0.92.
# Assay: chemical genetic growth profiling, strain panel (AID 1159580);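 also: tested at 20 µM; growth read once vehicle control cultures reached saturation at 30 °C; 1 = growth at the plate median or of vehicle wells; lower values mean less growth of the strain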
# Conditions: S. cerevisiae deletion strains, growth OD
# [1] = locus YAL013W, strain DEP1, stronger effect = lower value
# [2] = locus YBR229C, strain ROT2, stronger effect = lower value
# [3] = locus YCL061C, strain MRC1, stronger effect = lower value
# [4] = locus YDL101C, strain DUN1, stronger effect = lower value
# [5] = locus YDR150W, strain NUM1, stronger effect = lower value
# [6] = locus YEL061C, strain CIN8, stronger effect = lower value
# [7] = locus YGR078C, strain PAC10, stronger effect = lower value
# [8] = locus YHR030C, strain SLT2, stronger effect = lower value
# [9] = locus YHR087W, strain rtc3, stronger effect = lower value
# [10] = locus YJL187C, strain SWE1, stronger effect = lower value
# [11] = locus YJR043C, strain POL32, stronger effect = lower value
# [12] = locus YJR075W, strain HOC1, stronger effect = lower value
# [13] = locus YKL190W, strain CNB1, stronger effect = lower value
# [14] = locus YLR039C, strain RIC1, stronger effect = lower value
# [15] = locus YLR058C, strain SHM2 (second series), stronger effect = lower value
# [16] = locus YLR085C, strain ARP6, stronger effect = lower value
# [17] = locus YLR262C, strain YPT6, stronger effect = lower value
# [18] = locus YML094W, strain GIM5, stronger effect = lower value
# [19] = locus YMR219W, strain ESC1, stronger effect = lower value
# [20] = locus YMR263W, strain SAP30, stronger effect = lower value
# [21] = locus YMR307W, strain GAS1, stronger effect = lower value
# [22] = locus YNL153C, strain GIM3, stronger effect = lower value
# [23] = locus YNL298W, strain CLA4 (second series), stronger effect = lower value
# [24] = locus YNL322C, strain KRE1, stronger effect = lower value
# [25] = locus YNR030W, strain Alg12, stronger effect = lower value
# [26] = locus YOL006C, strain TOP1, stronger effect = lower value
# [27] = locus YPL055C, strain LGE1, stronger effect = lower value
# [28] = locus YPL241C, strain CIN2, stronger effect = lower value
# [29] = locus YPR135W, strain CTF4, stronger effect = lower value
# [30] = locus YGR229C, strain SMI1, stronger effect = lower value
compound,measurement,setting,value
Cc1c(S(=O)(=O)c2ccc(Cl)cc2)csc1C(=O)Nc1ccc(N2CCOCC2)c(Cl)c1,normalized growth,[1],0.992
same,normalized growth,[2],1.03
same,normalized growth,[3],1.05
same,normalized growth,[4],1.06
same,normalized growth,[5],1.05
same,normalized growth,[6],1.03
same,normalized growth,[7],1.07
same,normalized growth,[8],1.06
same,normalized growth,[9],0.999
same,normalized growth,[10],1.03
same,normalized growth,[11],1.03
same,normalized growth,[12],1.15 [resistant] (active)
same,normalized growth,[13],0.982
same,normalized growth,[14],0.992
same,normalized growth,[15],0.989
same,normalized growth,[16],0.947
same,normalized growth,[17],1.12
same,normalized growth,[18],0.988
same,normalized growth,[19],1
same,normalized growth,[20],1.03
same,normalized growth,[21],1.03
same,normalized growth,[22],1.06
same,normalized growth,[23],0.999
same,normalized growth,[24],0.991
same,normalized growth,[25],0.995
same,normalized growth,[26],1.03
same,normalized growth,[27],1.05
same,normalized growth,[28],0.984
same,normalized growth,[29],1.13
Cc1c(S(=O)(=O)c2ccc(Cl)cc2)csc1S(=O)(=O)N/N=C\c1c(Cl)cccc1Cl,normalized growth,[1],1
same,normalized growth,[2],1.01
same,normalized growth,[4],1.02
same,normalized growth,"locus YDL134C, strain PPH21, stronger effect = lower value",0.996
same,normalized growth,[5],0.948
same,normalized growth,[6],0.991
same,normalized growth,[7],1.01
same,normalized growth,[30],1
same,normalized growth,[8],1.02
same,normalized growth,[9],0.998
same,normalized growth,[11],1.01
same,normalized growth,[12],1.03
same,normalized growth,[13],1
same,normalized growth,[14],1
same,normalized growth,[15],1.01
same,normalized growth,[16],1.04
same,normalized growth,[17],1
same,normalized growth,[18],0.988
same,normalized growth,[19],1.01
same,normalized growth,[20],0.984
same,normalized growth,[21],1.04
same,normalized growth,[22],1
same,normalized growth,[23],1.03
same,normalized growth,[24],1
same,normalized growth,[25],1.01
same,normalized growth,[26],1.03
same,normalized growth,[27],0.886
same,normalized growth,[28],0.993
same,normalized growth,[29],1
Cc1cscc1S(=O)(=O)c1ccc(Cl)cc1,normalized growth,[1],0.991
same,normalized growth,[2],0.969
same,normalized growth,[3],0.97
same,normalized growth,[4],0.966
same,normalized growth,[5],0.929
same,normalized growth,[6],0.98
same,normalized growth,[7],0.958
same,normalized growth,[30],0.981
same,normalized growth,[8],0.821
same,normalized growth,[9],0.974
same,normalized growth,[10],1
same,normalized growth,[11],0.958
same,normalized growth,[12],0.922
same,normalized growth,[13],0.991
same,normalized growth,[14],0.819
same,normalized growth,[15],0.975
same,normalized growth,[16],0.967
same,normalized growth,[17],0.833
same,normalized growth,[18],0.969
same,normalized growth,[19],0.978
same,normalized growth,[20],0.953
same,normalized growth,[21],0.855
same,normalized growth,"locus YNL128W, strain TEP1, stronger effect = lower value",0.994
same,normalized growth,[22],0.945
same,normalized growth,[23],0.961
same,normalized growth,[24],0.975
same,normalized growth,[25],0.95
same,normalized growth,[26],0.904
same,normalized growth,[27],0.898
same,normalized growth,[28],0.953
same,normalized growth,[29],0.765
Cc1c(S(=O)(=O)c2ccc(Cl)cc2)csc1C(=O)NNc1cccc(Cl)c1,normalized growth,"locus YAR019C, strain CDC15, stronger effect = lower value",0.964
same,normalized growth,"locus YBL105C, strain PKC1, stronger effect = lower value",0.958
same,normalized growth,"locus YBR135W, strain CKS1, stronger effect = lower value",0.96
same,normalized growth,"locus YBR136W, strain MEC1, stronger effect = lower value",0.962
same,normalized growth,"locus YBR160W, strain CDC28, stronger effect = lower value",0.957
same,normalized growth,"locus YDL017W, strain CDC7, stronger effect = lower value",0.967
same,normalized growth,"locus YDL028C, strain MPS1, stronger effect = lower value",0.97
same,normalized growth,[4],0.978
same,normalized growth,"locus YDL108W, strain KIN28, stronger effect = lower value",0.973
same,normalized growth,"locus YDL132W, strain cdc53, stronger effect = lower value",0.954
same,normalized growth,"locus YDL214C, strain PRR2, stronger effect = lower value",0.826
same,normalized growth,"locus YDR052C, strain DBF4, stronger effect = lower value",0.953
same,normalized growth,"locus YDR054C, strain cdc34, stronger effect = lower value",0.947
same,normalized growth,"locus YDR226W, strain ADK1, stronger effect = lower value",0.959
same,normalized growth,"locus YDR477W, strain SNF1, stronger effect = lower value",0.769
same,normalized growth,"locus YER123W, strain YCK3, stronger effect = lower value",0.574 (active)
same,normalized growth,"locus YER133W, strain GLC7, stronger effect = lower value",0.864
same,normalized growth,"locus YFL009W, strain cdc4, stronger effect = lower value",0.962
same,normalized growth,"locus YFL029C, strain CAK1, stronger effect = lower value",0.959
same,normalized growth,"locus YFR003C, strain YPI1, stronger effect = lower value",0.967
same,normalized growth,"locus YFR019W, strain FAB1, stronger effect = lower value",0.653 (active)
same,normalized growth,"locus YFR028C, strain CDC14, stronger effect = lower value",0.948
same,normalized growth,"locus YGR040W, strain KSS1, stronger effect = lower value",0.811
same,normalized growth,"locus YGR052W, strain FMP48, stronger effect = lower value",0.71
same,normalized growth,"locus YGR092W, strain DBF2, stronger effect = lower value",0.783
same,normalized growth,[8],0.884
same,normalized growth,"locus YHR079C, strain IRE1, stronger effect = lower value",1.01
same,normalized growth,"locus YHR082C, strain KSP1, stronger effect = lower value",0.958
same,normalized growth,"locus YHR205W, strain SCH9, stronger effect = lower value",0.907
same,normalized growth,"locus YIL147C, strain SLN1, stronger effect = lower value",0.972
same,normalized growth,"locus YJL095W, strain BCK1, stronger effect = lower value",0.679
same,normalized growth,"locus YJL128C, strain PBS2, stronger effect = lower value",0.968
same,normalized growth,"locus YJL157C, strain FAR1, stronger effect = lower value",0.886
same,normalized growth,"locus YJR016C, strain ILV3, stronger effect = lower value",0.968
same,normalized growth,"locus YJR066W, strain TOR1 (second series), stronger effect = lower value",0.684
same,normalized growth,"locus YJR066W, strain TOR1, stronger effect = lower value",0.872
same,normalized growth,"locus YKL048C, strain ELM1, stronger effect = lower value",0.947
same,normalized growth,"locus YKL067W, strain YNK1, stronger effect = lower value",0.879
same,normalized growth,"locus YKL101W, strain HSL1, stronger effect = lower value",0.948
same,normalized growth,"locus YKL193C, strain SDS22, stronger effect = lower value",0.963
same,normalized growth,"locus YKL203C, strain TOR2, stronger effect = lower value",0.954
same,normalized growth,"locus YLR113W, strain HOG1, stronger effect = lower value",0.675 (active)
same,normalized growth,"locus YLR133W, strain CKI1, stronger effect = lower value",0.81
same,normalized growth,"locus YLR403W, strain SFP1, stronger effect = lower value",0.877
same,normalized growth,"locus YML070W, strain DAK1, stronger effect = lower value",0.823
same,normalized growth,"locus YMR001C, strain CDC5, stronger effect = lower value",0.961
same,normalized growth,"locus YMR205C, strain PFK2 (second series), stronger effect = lower value",0.91
same,normalized growth,"locus YMR277W, strain FCP1, stronger effect = lower value",0.96
same,normalized growth,"locus YNL006W, strain LST8, stronger effect = lower value",0.963
same,normalized growth,"locus YNL020C, strain ARK1, stronger effect = lower value",0.941
same,normalized growth,"locus YNL161W, strain CBK1, stronger effect = lower value",0.955
same,normalized growth,"locus YNL183C, strain NPR1, stronger effect = lower value",0.911
same,normalized growth,"locus YNL207W, strain RIO2, stronger effect = lower value",0.969
same,normalized growth,"locus YNL222W, strain SSU72, stronger effect = lower value",0.961
same,normalized growth,"locus YNL307C, strain MCK1 (second series), stronger effect = lower value",0.743
same,normalized growth,"locus YOL078W, strain AVO1, stronger effect = lower value",0.965
same,normalized growth,"locus YOL136C, strain PFK27, stronger effect = lower value",0.889
same,normalized growth,"locus YOR119C, strain RIO1, stronger effect = lower value",0.905
same,normalized growth,"locus YOR231W, strain MKK1, stronger effect = lower value",0.942
same,normalized growth,"locus YOR329C, strain SCD5, stronger effect = lower value",0.969
same,normalized growth,"locus YPL031C, strain PHO85, stronger effect = lower value",0.852
same,normalized growth,"locus YPL153C, strain RAD53, stronger effect = lower value",0.857
same,normalized growth,"locus YPL204W, strain HRR25, stronger effect = lower value",0.897
same,normalized growth,"locus YPL209C, strain IPL1, stronger effect = lower value",0.955
same,normalized growth,"locus YPL256C, strain CLN2, stronger effect = lower value",0.733 (active)
same,normalized growth,"locus YPR025C, strain CCL1, stronger effect = lower value",0.962
same,normalized growth,"locus YPR106W, strain ISR1, stronger effect = lower value",0.971
same,normalized growth,"locus YPR111W, strain DBF20, stronger effect = lower value",0.952
same,normalized growth,"strain NNK1, stronger effect = lower value",0.966
same,normalized growth,"strain TSCII, stronger effect = lower value",0.957
